# Yp Topo-I inh: blocks Yersinia pestis topoisomerase I activity; Y. pestis Topo-I cleavage product accumulation, plate reader; activity, % at 10 µM; actives 0.064% (n = 360,000); AID 504884; in the data active means activity above about 50%, passing the limit was not always enough
# BJeLR viability: kills HRASV12-expressing BJeLR cells; BJeLR (HRASV12) viability, CellTiter-Glo ATP luminescence, 48 h; inhibition, % (test concentration not listed); actives 0.17% (n = 300,000); in the data active means inhibition above about 50%
# PfHsp40 rescue: restores yeast growth despite PfHsp40 toxicity; actives 0.68% (n = 340,000); S. cerevisiae expressing PfHsp40, growth rescue, ATP luminescence; growth rescue, % at 12.5 µM; in the data active means growth rescue above about 28%, passing the limit was not always enough;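 further: yeast W303a lacking pdr1 and pdr3 grown in galactose medium; growth measured after three days at 30 °C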
# MazF activator: MazEF (E. coli) toxin RNase activation. P0AE70. FAM/BHQ RNA-DNA oligo cleavage fluorescence, 5 h. activation, % at 20 µM. actives 0.32% (n = 350,000); in the data active means activation above about 50%
# Target sequence (P0AE70 whole entry, looked up): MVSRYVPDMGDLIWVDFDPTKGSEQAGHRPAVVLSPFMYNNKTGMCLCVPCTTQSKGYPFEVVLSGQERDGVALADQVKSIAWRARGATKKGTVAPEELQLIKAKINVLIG
# 3CLpro inhibitor: SARS-CoV 3CLpro protease inhibition | P0C6X7 | actives 0.14% (n = 290,000) | AID 1706 | recombinant SARS-CoV 3CLpro, quenched FRET peptide cleavage | inhibition, % at 6 µM; in the data active means inhibition above about 12%
# Mtb BioA inh: BioA (M. tuberculosis) enzyme inhibition. purified M. tuberculosis BioA enzyme, plate reader. inhibition, % at 9.99 µM. actives 0.096% (n = 360,000); in the data active means inhibition above about 40%
# Active calls of the source: *; / = no result given; + = active, no number. Rows were chosen to be rich in hits. Some 1.1% of all compounds tested hit in one or more screens of this group.
SMILES,Yp Topo-I inh,BJeLR viability,PfHsp40 rescue,MazF activator,3CLpro inhibitor,Mtb BioA inh
CNC[C@H]1Oc2cc(-c3ccccc3F)ccc2S(=O)(=O)N([C@@H](C)CO)C[C@@H]1C,/,/,/,/,/,1.8
O=C(Nc1ccc(Br)cc1)Nc1ccccc1F,-2.7,2.6,-0.8,4.5,0.1,0.1
CCN(CC)c1ccc(/C=N/NC(=O)c2cccc(S(=O)(=O)Nc3ccccc3OC)c2)c(O)c1,-3.6,59.8*,105.4*,-61.2,3.6,/
CC(=O)Oc1c(C)c(=O)n(C)c2ccccc12,11.5,6.0,-2.5,6.7,1.5,-1.2
CCCCNC1=CC(=O)C(=O)c2ccccc21,1.8,10.8,-0.6,-22.8,3.6,/
O=c1oc(/C=C/c2ccco2)nc2sc3c(c12)CCC3,-2.4,3.8,-0.4,141.1*,-1.5,-1.5
C[C@H]1CN([C@@H](C)CO)C(=O)c2cc(NC(=O)Cc3cn(C)c4ccccc34)ccc2O[C@H]1CN(C)S(=O)(=O)c1ccccc1,/,/,/,/,/,-2.0
O=c1ccc2[n+]([O-])c3ccc(O)cc3oc-2c1,396.4*,14.3,-1.1,-153.4,1.3,/
Cc1ccc(C(=O)Oc2oc(-c3ccccc3)nc2C=Nc2ccc(N(C)C)cc2)cc1,-3.2,1.9,-2.0,870.5*,-1.3,/
CCN(CC)C(=O)c1ccc(NC(=O)Nc2ccccc2F)cc1,-2.3,54.9*,-3.3,9.6,2.2,/
Cc1cc(OCC(=O)NCc2ccncc2)c2c3c(c(=O)oc2c1)CCC3,1.5,-6.3,0.7,21.7,-4.5,-0.9
Cc1ccc(S(=O)(=O)N(C)C[C@@H]2OCCCC[C@H](C)Oc3ccc(NS(C)(=O)=O)cc3C(=O)N([C@H](C)CO)C[C@@H]2C)cc1,/,/,/,/,/,1.9
O=C1C=C(c2cccs2)C[C@H](c2ccccc2)[C@H]1n1nnc([N+](=O)[O-])n1,-7.8,82.6*,1.0,4.4,-0.4,/
CCOC(=O)NC(=O)CSc1nc2ccccc2[nH]1,-0.9,8.0,-1.2,6.2,-1.3,/
O=c1ccc2cc3c([nH]c4ccc(Br)cc43)oc-2c1O,-36.4,11.5,228.3*,/,4.7,2.7
C[C@@H]1CN([C@H](C)CO)S(=O)(=O)c2ccc(-c3ccccc3)cc2O[C@H]1CN(C)C(=O)c1ccccc1F,/,/,/,/,/,-0.5
CCN(CC)S(=O)(=O)c1cccc(C(=O)N/N=C/c2ccc(O)c(O)c2O)c1,-11.5,/,202.2*,25.1,8.3,/
Cc1cc(NC(=O)C(C)SCC(=O)N(C)CC(=O)Nc2ccc(F)cc2)no1 (stereo not drawn),100.9*,-2.9,-1.0,-5.4,/,1.6
O=[N+]([O-])c1nn(-c2ccc3c(c2)OCCO3)n(O)c1=NCc1ccccc1Cl,-3.3,-8.4,0.4,71.1*,-7.3,-1.5
O=S(=O)(c1ccccc1)N1CCN(Cc2cccc(OCCO)c2)CC1,/,/,/,/,/,1.1
C[C@H](CO)N1C[C@H](C)[C@H](CN(C)C(=O)Nc2ccc3c(c2)OCO3)Oc2ncc(-c3cccnc3)cc2C1=O,/,/,/,/,/,4.8
O=c1cc(O)c2ccc(O)cc2o1,-0.5,-0.4,0.1,9.9,11.6,-0.2
CSCC[C@H](N)C(=O)NC[C@H]1O[C@@H](n2cnc3c(N)ncnc32)[C@H](O)[C@@H]1O,-0.6,/,38.5*,7.2,/,0.3
C/C(=N/NS(=O)(=O)c1ccccc1)c1c[nH]c2ccccc12,-0.7,-2.7,0.2,22.7,2.3,-1.5
COc1cc(C2C(C#N)=C(N)Oc3cc(N(C)C)ccc32)cc2c1OCO2 (stereo not drawn),3.9,45.7,2.2,64.4*,1.6,-2.0
COc1ccc(N=c2oc3c(OC)cccc3cc2C(=O)NCc2ccco2)c(OC)c1,-8.8,-9.9,0.6,64.7*,0.5,-4.6
COc1cccc(/C=N/NC(=O)c2ccc3nc[nH]c3c2)c1O,-6.6,-2.4,-0.2,-4.8,-9.0,1.4
C#CCOCCOCCOCCNc1nc(N2CCN(C(=O)[C@H]([C@@H](C)CC)n3cc(CCCCN)nn3)CC2)nc(N2CCN(C(=O)[C@H](CCCCN)n3cc(CCCC)nn3)CC2)n1,-4.8,/,33.0*,8.8,/,-0.7
Cc1cccc(C)c1OCC(=O)NC1CC1,9.8,-3.8,-1.9,2.9,4.9,-1.9
CC1=Nc2cc(C(=O)NCc3ccco3)ccc2Sc2ccc(C)cc21,11.2,53.9*,-1.2,1.6,5.2,-3.3

# Compound activity as filed in PubChem.
